Measurements as given in the supplement of paper PMC9794691.
± gives the standard deviation of the averaged measurements.

Test system: PC9
Assay: area under confluence curve of osimertinib + compound combination regimen (DTP regrowth); compare to osimertinib-only DTP control AUC of the same experiment (AUC (confluence x time, arbitrary))
Method: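 compare to osimertinib-only DTP control AUC of the same experiment; Long-term drug-tolerant persister (DTP) screen in EGFR-mutant NSCLC cell lines in 48-well plates. The test compound was given at one fixed dose with osimertinib, either upfront (from day 0 to the DTP stage at 10-21 days, then drug-free medium) or sequentially (osimertinib alone to the DTP stage, then the test compound). IncuCyte confluence was tracked until osimertinib-only controls regrew, and AUC was computed in Prism. AUC scale depends on experiment duration, so each row carries the same-experiment osimertinib-only DTP and DMSO control AUCs; combination activity = control minus combo AUC. Osimertinib dose not stated.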

[1] = test compound dose 1000 nM, dosing schedule: sequential, osimertinib-only DTP control AUC in same experiment: 10968, DMSO control AUC in same experiment: 21594
[2] = test compound dose 1000 nM, dosing schedule: upfront, osimertinib-only DTP control AUC in same experiment: 17834, DMSO control AUC in same experiment: 21594
[3] = test compound dose 1000 nM, dosing schedule: sequential, osimertinib-only DTP control AUC in same experiment: 15001, DMSO control AUC in same experiment: 22064
[4] = test compound dose 1000 nM, dosing schedule: sequential, osimertinib-only DTP control AUC in same experiment: 15044, DMSO control AUC in same experiment: 30604
[5] = test compound dose 1000 nM, dosing schedule: upfront, osimertinib-only DTP control AUC in same experiment: 20672, DMSO control AUC in same experiment: 30604
[6] = test compound dose 1000 nM, dosing schedule: upfront, osimertinib-only DTP control AUC in same experiment: 24924, DMSO control AUC in same experiment: 22064

SMILES: Cc1nc(Nc2ncc(C(=O)Nc3c(C)cccc3Cl)s2)cc(N2CCN(CCO)CC2)n1 [Dasatinib] + C=CC(=O)Nc1cc(Nc2nccc(-c3cn(C)c4ccccc34)n2)c(OC)cc1N(C)CCN(C)C [osimertinib]
- area under confluence curve (test compound dose 30 nM, dosing schedule: sequential, osimertinib-only DTP control AUC in same experiment: 10175, DMSO control AUC in same experiment: 27958): 2120
- area under confluence curve (test compound dose 30 nM, dosing schedule: sequential, osimertinib-only DTP control AUC in same experiment: 12589, DMSO control AUC in same experiment: 28243): 1440
- area under confluence curve (test compound dose 30 nM, dosing schedule: upfront, osimertinib-only DTP control AUC in same experiment: 16088, DMSO control AUC in same experiment: 28243): 1770
- area under confluence curve (test compound dose 30 nM, dosing schedule: upfront, osimertinib-only DTP control AUC in same experiment: 16134, DMSO control AUC in same experiment: 27958): 2420

SMILES: COC[C@H]1Cn2cc(-c3nc(Nc4ccnn4C)ncc3C)nc2C(=O)N1Cc1ccc(F)c(F)c1 + C=CC(=O)Nc1cc(Nc2nccc(-c3cn(C)c4ccccc34)n2)c(OC)cc1N(C)CCN(C)C [osimertinib]
- area under confluence curve (test compound dose 100 nM, dosing schedule: sequential, osimertinib-only DTP control AUC in same experiment: 11414, DMSO control AUC in same experiment: 31219): 6430
- area under confluence curve (test compound dose 100 nM, dosing schedule: sequential, osimertinib-only DTP control AUC in same experiment: 14554, DMSO control AUC in same experiment: 49189): 2470
- area under confluence curve (test compound dose 100 nM, dosing schedule: upfront, osimertinib-only DTP control AUC in same experiment: 18848, DMSO control AUC in same experiment: 31219): 2020
- area under confluence curve (test compound dose 100 nM, dosing schedule: upfront, osimertinib-only DTP control AUC in same experiment: 24473, DMSO control AUC in same experiment: 49189): 2580

SMILES: O=C(NC[C@H](O)CN1CCc2ccccc2C1)c1ccnc(NC2CCC2)c1 + C=CC(=O)Nc1cc(Nc2nccc(-c3cn(C)c4ccccc34)n2)c(OC)cc1N(C)CCN(C)C [osimertinib]
- area under confluence curve (test compound dose 100 nM, dosing schedule: sequential, osimertinib-only DTP control AUC in same experiment: 12891, DMSO control AUC in same experiment: 44384): 979
- area under confluence curve (test compound dose 100 nM, dosing schedule: upfront, osimertinib-only DTP control AUC in same experiment: 16570, DMSO control AUC in same experiment: 44384): 3800

SMILES: CNC(=O)c1cccc(-c2ccc3c(N4CCOC[C@@H]4C)nc(N4CCOC[C@@H]4C)nc3n2)c1 + C=CC(=O)Nc1cc(Nc2nccc(-c3cn(C)c4ccccc34)n2)c(OC)cc1N(C)CCN(C)C [osimertinib]
- area under confluence curve (test compound dose 100 nM, dosing schedule: sequential, osimertinib-only DTP control AUC in same experiment: 13052, DMSO control AUC in same experiment: 28334): 6580
- area under confluence curve (test compound dose 100 nM, dosing schedule: upfront, osimertinib-only DTP control AUC in same experiment: 17920, DMSO control AUC in same experiment: 28334): 14800

SMILES: NC1(C(=O)N[C@@H](CCO)c2ccc(Cl)cc2)CCN(c2nc[nH]c3nccc2-3)CC1 [Capivasertib] + C=CC(=O)Nc1cc(Nc2nccc(-c3cn(C)c4ccccc34)n2)c(OC)cc1N(C)CCN(C)C [osimertinib]
- area under confluence curve (test compound dose 300 nM, dosing schedule: sequential, osimertinib-only DTP control AUC in same experiment: 3562, DMSO control AUC in same experiment: 31840): 1390
- area under confluence curve (test compound dose 300 nM, dosing schedule: sequential, osimertinib-only DTP control AUC in same experiment: 10725, DMSO control AUC in same experiment: 30578): 2030
- area under confluence curve (test compound dose 300 nM, dosing schedule: sequential, osimertinib-only DTP control AUC in same experiment: 12535, DMSO control AUC in same experiment: 43316): 2150
- area under confluence curve (test compound dose 300 nM, dosing schedule: upfront, osimertinib-only DTP control AUC in same experiment: 10245, DMSO control AUC in same experiment: 30578): 9240
- area under confluence curve (test compound dose 300 nM, dosing schedule: upfront, osimertinib-only DTP control AUC in same experiment: 15354, DMSO control AUC in same experiment: 43316): 14600
- area under confluence curve (test compound dose 300 nM, dosing schedule: upfront, osimertinib-only DTP control AUC in same experiment: 19015, DMSO control AUC in same experiment: 31840): 13200

SMILES: Oc1nc(-c2ccc(C(F)(F)F)cc2)nc2c1CSCC2 + C=CC(=O)Nc1cc(Nc2nccc(-c3cn(C)c4ccccc34)n2)c(OC)cc1N(C)CCN(C)C [osimertinib]
- area under confluence curve (test compound dose 300 nM, dosing schedule: sequential, osimertinib-only DTP control AUC in same experiment: 12502, DMSO control AUC in same experiment: 49143): 9570
- area under confluence curve (test compound dose 300 nM, dosing schedule: upfront, osimertinib-only DTP control AUC in same experiment: 28310, DMSO control AUC in same experiment: 49143): 8680

SMILES: CS(=O)(=O)N1CCN(Cc2cc3nc(-c4cccc5[nH]ncc45)nc(N4CCOCC4)c3s2)CC1 + C=CC(=O)Nc1cc(Nc2nccc(-c3cn(C)c4ccccc34)n2)c(OC)cc1N(C)CCN(C)C [osimertinib]
- area under confluence curve (test compound dose 1000 nM, dosing schedule: sequential, osimertinib-only DTP control AUC in same experiment: 1963, DMSO control AUC in same experiment: 30580): 1580 ± 160
- area under confluence curve (test compound dose 1000 nM, dosing schedule: upfront, osimertinib-only DTP control AUC in same experiment: 8618, DMSO control AUC in same experiment: 30580): 4540 ± 320

SMILES: Cc1nc(N2CCC3(CC2)CO[C@@H](C)[C@H]3N)c(CO)nc1-c1cccc(Cl)c1Cl + C=CC(=O)Nc1cc(Nc2nccc(-c3cn(C)c4ccccc34)n2)c(OC)cc1N(C)CCN(C)C [osimertinib]
- area under confluence curve (test compound dose 1000 nM, dosing schedule: sequential, osimertinib-only DTP control AUC in same experiment: 10671, DMSO control AUC in same experiment: 21678): 9600
- area under confluence curve (test compound dose 1000 nM, dosing schedule: sequential, osimertinib-only DTP control AUC in same experiment: 13130, DMSO control AUC in same experiment: 20567): 7660
- area under confluence curve (test compound dose 1000 nM, dosing schedule: upfront, osimertinib-only DTP control AUC in same experiment: 18577, DMSO control AUC in same experiment: 20567): 13500
- area under confluence curve (test compound dose 1000 nM, dosing schedule: upfront, osimertinib-only DTP control AUC in same experiment: 19512, DMSO control AUC in same experiment: 21678): 10500

SMILES: Cc1nc2nc(C)c(O[C@@H]3CCN(c4ccc(-c5ccc(CN6CCOCC6)nn5)cc4)C3)c(C)n2n1 + C=CC(=O)Nc1cc(Nc2nccc(-c3cn(C)c4ccccc34)n2)c(OC)cc1N(C)CCN(C)C [osimertinib]
- area under confluence curve (test compound dose 1000 nM, dosing schedule: sequential, osimertinib-only DTP control AUC in same experiment: 10725, DMSO control AUC in same experiment: 30578): 14600
- area under confluence curve (test compound dose 1000 nM, dosing schedule: upfront, osimertinib-only DTP control AUC in same experiment: 10245, DMSO control AUC in same experiment: 30578): 12400

SMILES: Cc1cc2cc(C(=O)c3cnn(-c4cnc(Oc5c(F)cccc5F)cc4C)c3N)[nH]c2cc1NS(C)(=O)=O + C=CC(=O)Nc1cc(Nc2nccc(-c3cn(C)c4ccccc34)n2)c(OC)cc1N(C)CCN(C)C [osimertinib]
- area under confluence curve [1]: 7640
- area under confluence curve [2]: 9050

SMILES: O=C([C@@H](Cc1cccc(C(F)(F)F)c1)NS(=O)(=O)c1cc(F)c2c(c1)CCNC2)N1CCCC1 + C=CC(=O)Nc1cc(Nc2nccc(-c3cn(C)c4ccccc34)n2)c(OC)cc1N(C)CCN(C)C [osimertinib]
- area under confluence curve [1]: 10000
- area under confluence curve [2]: 13600

SMILES: C[C@@H]1COCCN1c1cc(C2([S@](C)(=N)=O)CC2)nc(-c2cc[nH]c3nccc2-3)n1 + C=CC(=O)Nc1cc(Nc2nccc(-c3cn(C)c4ccccc34)n2)c(OC)cc1N(C)CCN(C)C [osimertinib]
- area under confluence curve [3]: 14300
- area under confluence curve [4]: 12300
- area under confluence curve [5]: 15900
- area under confluence curve [6]: 16500

SMILES: O=C(c1cc(Cc2n[nH]c(=O)c3ccccc23)ccc1F)N1CCN(C(=O)C2CC2)CC1 [Olaparib] + C=CC(=O)Nc1cc(Nc2nccc(-c3cn(C)c4ccccc34)n2)c(OC)cc1N(C)CCN(C)C [osimertinib]
- area under confluence curve [3]: 7460
- area under confluence curve [4]: 12600
- area under confluence curve [5]: 16600
- area under confluence curve [6]: 18600
